Experimental data taken from PubChem BioAssay.
Calls of active or inactive are those of the source. Rule as the data show it: active = inhibition above about 31%; inactive = the rest.

Test: MRP1 drug-resistance reversers in H69AR cells – cell-based, doxorubicin co-treatment, pilot screen (AID 601)
Details: H69AR cells, CellTiter-Glo, 72 h; compound alone cytotoxicity; at 10 µM

Row | Compound | viability [%]
1 | CC(C)(C)C(O)C(Oc1ccc(Cl)cc1)n1cncn1 (stereo not given) | 87.2
2 | COc1cc(/C=N/n2cnnc2)ccc1OC(=O)N(C)C | 102
3 | Nc1ccnn1C1CCNCC1 | 107
4 | COC(=O)c1c(C)n(Cc2ccc3c(c2)OCO3)c2ccc(O)cc12 | 105
5 | O=C(c1ccc(CS(=O)(=O)c2ccccc2)o1)N1CCC2(CC1)OCCO2 | 85
6 | COc1cc(C2NCc3ccccc3-n3cccc32)ccc1O (stereo not given) | 101
7 | COc1ccc(CN2CCN(C(=O)Cc3ccccc3)CC2)c(OC)c1 | 97.3
8 | CC(C)OC(=O)c1c(N)n(CC2CCCO2)c2nc3ccccc3nc12 (stereo not given) | 94.7
9 | O=C(c1sc2ccccc2c1Cl)N1CCC2(CC1)OCCO2 | 109
10 | CSc1ccc(C(=O)C(C)(C)N2CCOCC2)cc1 | 105
11 | CCCCCCC(N)CC(=O)O (stereo not given) | 94.8
12 | CC(C)(C)OC(=O)c1c(N)n(Cc2ccco2)c2nc3ccccc3nc12 | 65.4
13 | c1cncc(CNC2=NCCCCC2)c1 | 97.4
14 | COc1ccccc1-n1c(O)c(C=NCc2ccc3c(c2)OCO3)c(=O)[nH]c1=O | 91.8
15 | O=C(CCCOc1ccc(Cl)cc1Cl)N1CCC2(CC1)OCCO2 | 92.5
16 | Cc1oc2ccc(OC(=O)N(C)C)cc2c1C(=O)OC(C)C | 107
17 | Oc1ccc(C2NCc3ccccc3-n3cccc32)cc1Cl (stereo not given) | 83.8
18 | O=c1[nH]c(=O)n(-c2ccc(F)cc2)c(O)c1C=Nc1ccccc1N1CCCC1 | 61.3
19 | CCOC(=O)C1CCCCC12C(C#N)=C(N)Oc1n[nH]c(C)c12 (stereo not given) | 93.3
20 | COCCOC(=O)C1=C(N)Oc2c(c(=O)oc3ccccc23)C1c1ccncc1 (stereo not given) | 92

Row | Compound | viability [%]
21 | CCN1CCN(c2ncnc3ccc(Br)cc23)CC1 | 91.2
22 | CCOP(=S)(OCC)c1ccc(N(C)C)cc1 | 78.3
23 | NC(=O)CSP(=O)(c1ccccc1)c1ccccc1 | 102
24 | Nc1ccc(C2(c3ccc(N)cc3)CN3CCC2CC3)cc1 | 106
25 | CN(C)c1cc(N)c2c(n1)CCC2 (tested in a mixture with another compound) | 86.1
26 | CCOc1ccc(-n2c(O)c(C=NCCN3CCNCC3)c(=O)[nH]c2=O)cc1 | 89
27 | CC(=NCCCO)c1c(O)n(Cc2ccccc2)c(=O)[nH]c1=O | 94.4
28 | Cc1cc(N2C(=O)C3CCCN3C2c2cccc(Cl)c2)no1 (stereo not given) | 109
29 | COc1ccc(S(=O)(=O)NC(CC(=O)N2CCC3(CC2)OCCO3)c2ccco2)cc1 (stereo not given) | 93.9
30 | COc1ccccc1N1CCN(Cc2c(F)cccc2F)CC1 | 94.2
31 | CSc1ccc(CNC2CN3CCC2CC3)cc1 (stereo not given) | 89.1
32 | Cc1ccc(C)c(NC2=NCCCS2)c1 | 104
33 | CC1=C(C(=O)OC(C)C)[C@]2(C(=O)N(CC(N)=O)c3ccccc32)C(C#N)=C(N)O1 | 113
34 | CCCCn1c(O)c(C(C)=NCCc2ccccc2)c(=O)[nH]c1=O | 100
35 | O=C1C2CCCN2C(c2ccc(Cl)c(Cl)c2)N1c1ccccn1 (stereo not given) | 97.4
36 | COC(=O)CC1(Cc2ccccc2)C(=O)NC(=O)NC1=O | 102
37 | Cc1ccc(S(=O)(=O)Cc2ccc(C(=O)N3CCC4(CC3)OCCO4)o2)cc1 | 90.6
38 | O=C1CC(N2CCC(n3c(=O)[nH]c4ccccc43)CC2)C(=O)N1c1ccc(F)cc1 (stereo not given) | 103
39 | CCOc1cc2[nH]c(=S)n(CCCC(=O)N3CCC4(CC3)OCCO4)c(=O)c2cc1OCC | 89.2
40 | CC(=NCc1ccc2c(c1)OCO2)c1c(O)n(C)c(=O)n(C)c1=O | 98

Test: yeast transport mutant growth inhibition pilot in 384-well plates, post-Golgi transport modulator project (AID 636)
Details: absorbance 615 nm, about 18 h, stronger effect = higher value

Row | Compound | inhibition
41 | CC(C)(C)C(O)C(Oc1ccc(Cl)cc1)n1cncn1 (stereo not given) | -4.46% (inactive)
42 | COc1cc(/C=N/n2cnnc2)ccc1OC(=O)N(C)C | -4.21% (inactive)
43 | Nc1ccnn1C1CCNCC1 | -4.25% (inactive)
44 | COC(=O)c1c(C)n(Cc2ccc3c(c2)OCO3)c2ccc(O)cc12 | -3.6% (inactive)
45 | O=C(c1ccc(CS(=O)(=O)c2ccccc2)o1)N1CCC2(CC1)OCCO2 | -2.11% (inactive)
46 | COc1cc(C2NCc3ccccc3-n3cccc32)ccc1O (stereo not given) | -5.79% (inactive)
47 | COc1ccc(CN2CCN(C(=O)Cc3ccccc3)CC2)c(OC)c1 | -6.08% (inactive)
48 | CC(C)OC(=O)c1c(N)n(CC2CCCO2)c2nc3ccccc3nc12 (stereo not given) | -1.58% (inactive)
49 | O=C(c1sc2ccccc2c1Cl)N1CCC2(CC1)OCCO2 | 0.13% (inactive)
50 | CSc1ccc(C(=O)C(C)(C)N2CCOCC2)cc1 | -2.76% (inactive)
51 | CCCCCCC(N)CC(=O)O (stereo not given) | -1.69% (inactive)
52 | CC(C)(C)OC(=O)c1c(N)n(Cc2ccco2)c2nc3ccccc3nc12 | 0.79% (inactive)
53 | c1cncc(CNC2=NCCCCC2)c1 | -0.78% (inactive)
54 | COc1ccccc1-n1c(O)c(C=NCc2ccc3c(c2)OCO3)c(=O)[nH]c1=O | -2.43% (inactive)
55 | O=C(CCCOc1ccc(Cl)cc1Cl)N1CCC2(CC1)OCCO2 | -5% (inactive)
56 | Cc1oc2ccc(OC(=O)N(C)C)cc2c1C(=O)OC(C)C | -3.24% (inactive)
57 | Oc1ccc(C2NCc3ccccc3-n3cccc32)cc1Cl (stereo not given) | -6.18% (inactive)
58 | O=c1[nH]c(=O)n(-c2ccc(F)cc2)c(O)c1C=Nc1ccccc1N1CCCC1 | -3.55% (inactive)
59 | CCOC(=O)C1CCCCC12C(C#N)=C(N)Oc1n[nH]c(C)c12 (stereo not given) | 0.66% (inactive)
60 | COCCOC(=O)C1=C(N)Oc2c(c(=O)oc3ccccc23)C1c1ccncc1 (stereo not given) | -2.76% (inactive)

Row | Compound | inhibition
61 | CCN1CCN(c2ncnc3ccc(Br)cc23)CC1 | -0.79% (inactive)
62 | CCOP(=S)(OCC)c1ccc(N(C)C)cc1 | 4.29% (inactive)
63 | NC(=O)CSP(=O)(c1ccccc1)c1ccccc1 | -8.53% (inactive)
64 | Nc1ccc(C2(c3ccc(N)cc3)CN3CCC2CC3)cc1 | -5.75% (inactive)
65 | CN(C)c1cc(N)c2c(n1)CCC2 (tested in a mixture with another compound) | -4.49% (inactive)
66 | CCOc1ccc(-n2c(O)c(C=NCCN3CCNCC3)c(=O)[nH]c2=O)cc1 | -1.58% (inactive)
67 | CC(=NCCCO)c1c(O)n(Cc2ccccc2)c(=O)[nH]c1=O | -4.61% (inactive)
68 | Cc1cc(N2C(=O)C3CCCN3C2c2cccc(Cl)c2)no1 (stereo not given) | -0.13% (inactive)
69 | COc1ccc(S(=O)(=O)NC(CC(=O)N2CCC3(CC2)OCCO3)c2ccco2)cc1 (stereo not given) | -8.77% (inactive)
70 | COc1ccccc1N1CCN(Cc2c(F)cccc2F)CC1 | -1.69% (inactive)
71 | CSc1ccc(CNC2CN3CCC2CC3)cc1 (stereo not given) | -3.47% (inactive)
72 | Cc1ccc(C)c(NC2=NCCCS2)c1 | -8.08% (inactive)
73 | CC1=C(C(=O)OC(C)C)[C@]2(C(=O)N(CC(N)=O)c3ccccc32)C(C#N)=C(N)O1 | -6.8% (inactive)
74 | CCCCn1c(O)c(C(C)=NCCc2ccccc2)c(=O)[nH]c1=O | -0.26% (inactive)
75 | O=C1C2CCCN2C(c2ccc(Cl)c(Cl)c2)N1c1ccccn1 (stereo not given) | -4.08% (inactive)
76 | COC(=O)CC1(Cc2ccccc2)C(=O)NC(=O)NC1=O | -5.07% (inactive)
77 | Cc1ccc(S(=O)(=O)Cc2ccc(C(=O)N3CCC4(CC3)OCCO4)o2)cc1 | 7.37% (inactive)
78 | O=C1CC(N2CCC(n3c(=O)[nH]c4ccccc43)CC2)C(=O)N1c1ccc(F)cc1 (stereo not given) | -4.74% (inactive)
79 | CCOc1cc2[nH]c(=S)n(CCCC(=O)N3CCC4(CC3)OCCO4)c(=O)c2cc1OCC | -4.59% (inactive)
80 | CC(=NCc1ccc2c(c1)OCO2)c1c(O)n(C)c(=O)n(C)c1=O | -4.42% (inactive)
